Where “and” joins values, the source holds several entries; their conditions need not be identical. Identical values can stand only once. Inconclusive results are not listed. Where a call stands in place of a potency, no number is given. Calls of active or inactive are those of the source. The call rests on the fitted dose curve; in most records, active means well fitted activation curve with a large enough effect in the repeat runs; inconclusive means weak or mixed curves; inactive means flat fitted curve, though single readings scatter.
Assay: A CellTox Green Cytotoxicity Assay to monitor cytotoxicity in HepG2 cells - 40 hour (AID 1224879); further: nearly all actives have a fitted effect of over 40% in size
Conditions: CellTox Green fluorescence; series mostly up to 76.8 µM
Description: National Center for Advancing Translational Sciences [NCATS]
NIH Chemical Genomics Center [NCGC]
U.S. Environmental Protection Agency [EPA]
National Institutes of Environmental Health Sciences [NIEHS]
National Toxicology Program [NTP]
Cell-based models are critical for drug discovery. Determining the natural cytotoxic effects resulting from test compounds is an essential research activity. A CellTox Green Cytotoxicity Assay to monitor cytotoxicity in real time of continues cell culture during 40 hours of the compound treatment was used to screen Tox21 10K library compounds in HepG2 cells. CellTox Green Cytotoxicity Assay is a nonlytic, homogeneous, biofluorescent method to measure cytotoxicity in cell culture after experimental manipulation. The assay system uses a proprietary asymmetric cyanine dye that is excluded from viable cells but preferentially stains the dead cell's DNA. […] Viable cells produce no appreciable increases in fluorescence. Therefore, the fluorescence signal produced by the binding interaction with dead cell DNA is proportional to cytotoxicity.
The mixture of HepG2 cell suspension and reagents were dispensed at 600cells/6 ul/well in 1536-well tissue culture treated black solid bottom plates using a Multidrop dispenser. After the assay plates were incubated at a 37 C/5% CO2 incubator for 5 hours, 23 nL of compounds dissolved in DMSO, positive and negative controls was transferred to the assay plate by a pintool work station. The plates were incubated at 37 C for 40 hours. The fluorescence intensity were measured at 0h, 8h, 16h, 24h, 32h and 40h time points using ViewLux plate reader during compound treatment.
Potency means the concentration at half of the fitted maximal effect.

Row | SMILES | Potency | cytotoxicity increase
1 | CCCCCCCC/C=C\CCCCCCCC(=O)OC | inactive | –
2 | O=C(O)c1ccccc1NCCc1ccccc1 | inactive | –
3 | CCOC(=N)CC(=O)OCC | inactive | –
4 | CC(COc1ccc(C(C)(C)C)cc1)OS(=O)OCCCl (stereo not given) | inactive | –
5 | CCOC(=O)[C@@H](C)Oc1ccc(Oc2nc3ccc(Cl)cc3o2)cc1 | inactive | –
6 | CCC(=O)Oc1ccc(/C(CC)=C(\CC)c2ccc(OC(=O)CC)cc2)cc1 | inactive | –
7 | Oc1ccc(Nc2ccccc2)cc1 | inactive | –
8 | CCCCCCCCSCCO | 43.6 µM (active) | –
9 | O=C(O)c1cccnc1C(=O)O | inactive | –
10 | Cc1oc(C)c(C(=O)Nc2ccccc2)c1C | inactive | –
11 | O=C(O)c1snc(Cl)c1Cl | inactive | –
12 | CC1(C)O[C@@H]2C[C@H]3[C@@H]4CCC5=CC(=O)C=C[C@]5(C)[C@H]4[C@@H](O)C[C@]3(C)[C@]2(C(=O)CO)O1 | inactive | –
13 | CCCC(=O)O[C@]1(C(=O)COC(=O)CC)CC[C@H]2[C@@H]3CCC4=CC(=O)CC[C@]4(C)[C@H]3[C@@H](O)C[C@@]21C | – | -7.71% [at 15.8 µM] (inactive)
14 | CNC(=S)NC | 54.9 µM (active) | –
15 | Cc1nc2ccccn2c(=O)c1CCN1CCC(C(=O)c2ccc(F)cc2)CC1 | inactive | –
16 | CCCCC(CC)COC(=O)COc1ccc(Cl)cc1C (stereo not given) | inactive | –
17 | N#C/C(=C1\SCC(c2ccccc2Cl)S1)n1ccnc1 (stereo not given) | inactive | –
18 | COCc1c(C(C)C)nc(C(C)C)c(/C=C/[C@@H](O)C[C@@H](O)CC(=O)O)c1-c1ccc(F)cc1 | 379 nM (active) and 4.84 µM (active) | –
19 | c1ccc(COCc2ccccc2)cc1 | inactive | –
20 | CC1(C)C(=O)N(Br)C(=O)N1Cl | inactive | –

Row | SMILES | Potency | cytotoxicity increase
21 | CCCCCCCCCCCC(=O)[O][Sn]([CH2]CCC)([CH2]CCC)[O]C(=O)CCCCCCCCCCC | 16.9 µM (active) | –
22 | C[C@]12CCC(=O)C=C1C=C[C@@H]1[C@@H]2CC[C@@]2(C)[C@H]1CC[C@@]21CCC(=O)O1 | inactive | –
23 | Nc1c(I)cc(I)c(C(=O)N(CCC(=O)O)c2ccccc2)c1I | inactive | –
24 | CC1=CC(O)CC(C)(C)C1 (stereo not given) | inactive | –
25 | CC1=NN(c2ccc(C(=O)O)cc2)C(=O)C1 | inactive | –
26 | O=Cc1c(Cl)cccc1Cl | inactive | –
27 | Cc1ccccc1N1C(=O)c2cc(S(N)(=O)=O)c(Cl)cc2NC1C (stereo not given) | inactive | –
28 | C=CCNc1nc(NCC=C)nc(N2CCN(C(c3ccc(F)cc3)c3ccc(F)cc3)CC2)n1 | inactive | –
29 | CN(C)CCOC1=Cc2ccccc2Sc2ccc(Cl)cc21 | 23.9 µM (active) | –
30 | O=C(CCCCCCCCC#CI)Oc1ccccc1 | inactive | –
31 | CC(=O)CC(c1ccc([N+](=O)[O-])cc1)c1c(O)c2ccccc2oc1=O (stereo not given) | inactive | –
32 | CO[C@@]12[C@H](COC(N)=O)C3=C(C(=O)C(C)=C(N)C3=O)N1C[C@@H]1N[C@@H]12 | 6.74 µM (active) | –
33 | COc1cc2[nH]c(=O)[nH]c(=O)c2cc1OC | inactive | –
34 | NCC1CCCC(CN)C1 (stereo not given) | inactive | –
35 | CCCOc1ccc(S(=O)(=O)N2CCN(CC)CC2)cc1-c1nc2c(CC)n(Cc3ccccn3)nc2c(=O)[nH]1 | inactive | –
36 | O=C(O)c1ccc(CO)o1 | inactive | –
37 | CCCCCCCCCCCCCCC[C@H](O)[C@@H](N)CO | 26.8 µM (active) | –
38 | CCC(Cc1ccccc1)(C(=O)c1ccc(N2CCOCC2)cc1)N(C)C (stereo not given) | inactive | –
39 | CCC(C(=O)OCCN(CC)CC)c1ccccc1 (stereo not given) | inactive | –
40 | CCOC(=O)c1ccccc1C | inactive | –

From PubChem BioAssay (Tox21)
